Source: PubChem BioAssay (Buhrlage Lab, Dana-Farber Cancer Institute and Novartis Institutes for BioMedical Research (Cambridge, Mass))
Rows were chosen to be rich in hits. Some 12% of all compounds tested hit in one or more screens of this group.
USP10 block = inhibitors of human USP10 deubiquitinase | AID 1645856 | hit rate 1.1% among 47,000 | inhibition, % at 20 µM | Q14694 | purified USP10, Ub-rhodamine fluorescence, 60 min
USP17 inh = human USP17-like deubiquitinase inhibition. inhibition, % at 50 µM. AID 1645855. purified USP17, Ub-rhodamine cleavage fluorescence, 3 h. hit rate 6.5% among 47,000
UCHL1 block = inhibitors of human UCHL1 deubiquitinase; hit rate 0.2% among 47,000; inhibition, % at 20 µM; AID 1645859; purified UCHL1, Ub-rhodamine cleavage fluorescence
USP8 inh = blocks human USP8 ubiquitin-rhodamine cleavage; purified USP8, Ub-rhodamine cleavage fluorescence, 30 min; inhibition, % at 20 µM; hit rate 4.2% among 47,000; AID 1645853
USP7 block = human USP7 deubiquitinase inhibition; inhibition, % at 20 µM; purified USP7, Ub-rhodamine cleavage fluorescence; hit rate 0.3% among 47,000; Q93009
USP30 inh = blocks human USP30 ubiquitin-rhodamine cleavage; purified USP30, Ub-rhodamine cleavage fluorescence; inhibition, % at 25 µM; hit rate 5.3% among 47,000; AID 1645860
Active calls of the source: *; i = inactive; . = no result given. Rule as the data show it: active = inhibition above about 30%; inactive = the rest.

SMILES	USP10 block	USP17 inh	UCHL1 block	USP8 inh	USP7 block	USP30 inh
Cc1ccc(N(CC(=O)Nc2cccc(C)c2C)S(=O)(=O)c2c(C)noc2C)cc1	5	0	-1	0	-31	-5
COc1ccc(C2/C(=C(\O)c3ccccc3)C(=O)C(=O)N2c2nc3ccc(F)cc3s2)cc1 (centres undefined)	41*	.	-2	8	1	55*
CNc1cc(C2CCCN2C(=O)c2ccc3n[nH]nc3c2)nc(C)n1 (centres undefined)	1	-22	-1	-1	3	-1
Cc1cccc(NC(=O)c2ccc3c(c2)N(S(C)(=O)=O)CC3)c1C	2	30	1	-10	-1	-12
CCSc1nc(N)c2c3c(sc2n1)COC(C(C)C)C3 (centres undefined)	-4	-10	-3	0	-21	-88
O=C(Nc1nnc(-c2ccccc2Cl)o1)C1CCCCC1	6	15	-1	10	3	8
CCCN1CC(=O)N2C(C)c3[nH]c4ccccc4c3C[C@@H]2C1=O (some centres undefined)	0	-26	-2	-11	1	-67
O=C(Nc1ccc(F)cc1F)c1cc(-c2ccccn2)n[nH]1	13	9	5	52*	12	17
Fc1ccc(-c2nnc(CN3CCN(Cc4ccccc4)CC3)o2)cc1	-3	3	0	4	5	-15
O=C(Nc1nccs1)C1c2ccccc2C(=O)N(c2ccccc2)C12CCCCC2 (centres undefined)	-7	34*	-2	-17	0	-8
COc1ccc(Cl)cc1Nc1cc(C)c2ccccc2n1	0	11	2	12	7	16
Cc1c(C)c2ccc(OCC(=O)NCc3ccncc3)c(C)c2oc1=O	0	46*	4	7	5	81*
Cn1c(=O)c(C(=O)Nc2ccc(Br)cc2)nc2ccccc21	8	12	26	77*	-13	34*
O=C(CC1CCCC1)N1C[C@@H]2OCCN(c3ncccn3)[C@@H]2C1	0	-3	0	-21	-2	-4
CC(=O)c1ccc(N2C(=O)N(Cc3cccc([N+](=O)[O-])c3)c3ccccc3S2(=O)=O)cc1	4	14	6	1	6	53*
Cc1cc(C)c(NC(=O)/C=C/c2ccc3ccccc3n2)c(C)c1	-5	34*	-11	18	-4	-140
Nc1nccnc1CC1CCCN(C(=O)c2ccc3c(c2)OCO3)C1 (centres undefined)	-8	-14	-3	-6	1	-19
CCCC(C)NC(=O)COC(=O)c1cc(-c2ccc(Cl)cc2)nc2ccccc12 (centres undefined)	-4	11	0	12	4	-15
CN1CCOC2(COc3ccccc3N(C(=O)NC3CC3)C2)C1 (centres undefined)	2	20	3	-19	8	5
COc1cc(NC(=O)Cn2nc(C(C)C)c(-c3cc(C)no3)cc2=O)cc(OC)c1	9	31*	-1	-3	1	32*
CC(C)CCn1c(=O)c2ccccc2n2c(CCC(=O)NCc3ccc4c(c3)OCO4)nnc12	5	22	2	26	-8	3
Cc1cccc(NC(=O)Cn2c(=O)n(-c3ccccc3)c3ncccc32)c1	-1	-17	-1	-1	-2	-26
Cc1cc(Cl)ccc1NC(=O)c1cc(-c2cccnc2)n[nH]1	1	67*	0	7	7	23
Cc1ccc(-c2c[n+](CC(=O)N(c3ccccc3)C(C)C)c3n2CCC3)cc1	-1	-10	3	0	4	-14
CCN(CC(O)c1cccc(O)c1)C(=O)c1cc(=O)c2ccccc2o1 (centres undefined)	0	2	2	2	2	9
SMILES	USP10 block	USP17 inh	UCHL1 block	USP8 inh	USP7 block	USP30 inh
O=C1CC(c2ccco2)Cc2[nH]c(=O)c(C(=O)Nc3ccc(Cl)cc3)cc21 (centres undefined)	-6	60*	-2	-16	-26	-36
COc1ccc(Cn2c(N3CCCCC3)nc3c2c(=O)n(C)c(=O)n3C)cc1	0	15	2	9	-6	26
COc1cc2c(cc1OC)C(COc1ccc3c(C)cc(=O)oc3c1)N(C(=O)C1CC1)CC2 (centres undefined)	0	-6	0	-17	1	1
O=C(NC1CCN(Cc2ccccc2)CC1)c1ccc(Cn2c(=O)c3ccccc3n(Cc3ccccc3F)c2=O)cc1	0	16	2	26	8	34*
CC(C)n1c(=O)n(CC(=O)c2ccccc2)c2c(C(N)=O)nc(-c3ccco3)nc21	-4	0	0	-119	3	-96
COc1ccc(Cn2nccc2NC(=O)c2cc(=O)c3ccccc3o2)cc1	2	18	3	15	5	25
CCCCCc1cc(O)c2c(ccc3c(O)c4c(cc32)C(C)(C)c2cc(O)cc(O)c2C4=O)c1	10	31*	2	1	-1	-17
CCn1c(=O)c(C(=O)Nc2ccc(Br)cc2)nc2ccccc21	2	34*	-3	0	3	-10
CCC1(C)Cc2c(sc3nc(SCC(=O)Nc4ccc(C(C)=O)cc4)nc(N)c23)CO1 (centres undefined)	16	63*	1	-1	3	-2
O=c1[nH]c(=O)c2c(-c3ccc(-c4ccccc4)cc3)ccnc2[nH]1	-4	17	-7	76*	11	45*
COc1ccc(NC(=O)Cc2ccccc2)cc1S(=O)(=O)Nc1ccccc1Cl	7	5	4	9	5	14
COc1ccccc1CNC(=O)c1ccc(-c2cncnc2)nc1	-3	7	1	12	2	1
COc1cc(OC)cc(C(=O)Nc2ccc3c(c2)Sc2ncccc2C(=O)N3C)c1	-10	-17	-6	-9	-6	-66
CNc1cc(C(=O)N[C@H]2CC[C@]3(CCC(=O)N3)[C@@H](c3ccc(OC)c(OC)c3)C2)ccn1	2	3	-1	2	2	-6
O=C(C[C@@H]1CCN2C[C@@H]1CCCOc1ccccc1CN(C(=O)c1cccnc1)CC2=O)N1CCOCC1	-1	78*	1	19	-1	92*
Cc1cc(=O)n(CC(=O)N2CCCCC2)c2c1c(C)nn2-c1ccccc1	1	7	1	-7	-36	-13
CCOc1ccc(-n2c(SCC(=O)N3CC(=O)Nc4ccccc43)nnc2-c2ccc(OC)cc2)cc1	-3	51*	-1	-2	2	17
O=C(Nc1cccc(-c2noc(C3CCC3)n2)c1)C1CC(=O)N(c2ccccc2)C1 (centres undefined)	11	60*	1	42*	-1	-1
O=C(c1ccco1)N1CCC2(CC1)CC1(CO2)Nc2ccccc2-n2cccc21 (centres undefined)	-5	80*	16	67*	-9	-26
COc1ccccc1/C=C/C(=O)Nc1cc(S(=O)(=O)Nc2ccccc2F)ccc1Cl	-4	-12	-5	-4	1	-62
NS(=O)(=O)c1ccc(CCNC(=O)CSc2nc3ccccc3c(=O)n2Cc2ccc3c(c2)OCO3)cc1	27	27	-1	53*	6	23
